Measured values published in PubChem BioAssay (Tox21).
Several values for one entry are separate records, joined by “and”; a condition that tells them apart may be missing. Identical values can stand only once. Results filed as inconclusive are left out. Activity calls are given as the source filed them. Unless noted, the call rests on the fitted dose curve; in most records, active means well fitted curve in the direction sought with a large enough effect in the repeat runs; inconclusive means weak or mixed curves; inactive means no such curve, though single readings can be large; an effect the other way counts as inactive or inconclusive.

Assays:
[1] = qHTS assay to identify small molecule agonists of the sonic hedgehog signaling (Shh) pathway (AID 1259368; calls by dose curve;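 further: NIH/3T3-derived 3T3Gli1-Luc cells carrying a stable Gli1-driven firefly luciferase reporter; series mostly up to about 92 µM; nearly all actives have a fitted effect of over 15% in size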)
Method in brief: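 Read-out: firefly luciferase luminescence from a Gli1 response element reporter stably integrated in NIH/3T3-derived 3T3Gli1-Luc cells, measured 30 min at room temperature after reagent addition. Compound exposure lasted 24 hr at 37 C, 5% CO2.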

[2] = qHTS assay to identify small molecule antagonists of the sonic hedgehog signaling (Shh) pathway (AID 1259369; calls by dose curve; further: nearly all actives have a fitted effect of over 45% in size)
Method in brief: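 Luminescence readout: firefly Luc under Gli1 response element in 3T3Gli1-Luc cells (NIH/3T3 clone). Antagonist mode, stimulation by conditioned medium; compound exposure 24hr at 37 C, 5% CO2.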

[3] = qHTS assay to identify small molecule agonists of the androgen receptor (AR) signaling pathway in the presence of an antagonist - cell viability counter screen (AID 1259379); further: nearly all actives have a fitted effect of over 25% in size; further: potency means the concentration at half of the fitted maximal effect
Method in brief: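 Viability counter screen: CellTiter-Fluor fluorescence, measured in the same wells as the luciferase read-out. MDA-kb2 cells, 3,000/well, with nilutamide at 3.0uM final and compounds at 15 concentrations, 16 hr at 37C, 0% CO2.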

[4] = qHTS assay to identify small molecule agonists of the estrogen receptor beta (ER-beta) signaling pathway - cell viability counter screen (AID 1259380); further: nearly all actives have a fitted effect of over 30% in size
Method in brief: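 Luminescence read-out (CellTiter-Glo, 30 min, room temp) taken in the same wells as the beta-lactamase reporter assay; ER-beta-UAS-bla HEK293T cells exposed to DMSO-dissolved compounds for 16 hr at 37C in 2% charcoal-stripped FBS medium.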

[5] = target: Androgen receptor (Homo sapiens) (UniProt P10275); experiment: qHTS assay to identify small molecule agonists of the androgen receptor (AR) signaling pathway in the presence of an antagonist (AID 1259381; calls by dose curve; further: nearly all actives have a fitted effect of over 15% in size)
Sequence of Androgen receptor (Homo sapiens) (P10275 whole entry, looked up): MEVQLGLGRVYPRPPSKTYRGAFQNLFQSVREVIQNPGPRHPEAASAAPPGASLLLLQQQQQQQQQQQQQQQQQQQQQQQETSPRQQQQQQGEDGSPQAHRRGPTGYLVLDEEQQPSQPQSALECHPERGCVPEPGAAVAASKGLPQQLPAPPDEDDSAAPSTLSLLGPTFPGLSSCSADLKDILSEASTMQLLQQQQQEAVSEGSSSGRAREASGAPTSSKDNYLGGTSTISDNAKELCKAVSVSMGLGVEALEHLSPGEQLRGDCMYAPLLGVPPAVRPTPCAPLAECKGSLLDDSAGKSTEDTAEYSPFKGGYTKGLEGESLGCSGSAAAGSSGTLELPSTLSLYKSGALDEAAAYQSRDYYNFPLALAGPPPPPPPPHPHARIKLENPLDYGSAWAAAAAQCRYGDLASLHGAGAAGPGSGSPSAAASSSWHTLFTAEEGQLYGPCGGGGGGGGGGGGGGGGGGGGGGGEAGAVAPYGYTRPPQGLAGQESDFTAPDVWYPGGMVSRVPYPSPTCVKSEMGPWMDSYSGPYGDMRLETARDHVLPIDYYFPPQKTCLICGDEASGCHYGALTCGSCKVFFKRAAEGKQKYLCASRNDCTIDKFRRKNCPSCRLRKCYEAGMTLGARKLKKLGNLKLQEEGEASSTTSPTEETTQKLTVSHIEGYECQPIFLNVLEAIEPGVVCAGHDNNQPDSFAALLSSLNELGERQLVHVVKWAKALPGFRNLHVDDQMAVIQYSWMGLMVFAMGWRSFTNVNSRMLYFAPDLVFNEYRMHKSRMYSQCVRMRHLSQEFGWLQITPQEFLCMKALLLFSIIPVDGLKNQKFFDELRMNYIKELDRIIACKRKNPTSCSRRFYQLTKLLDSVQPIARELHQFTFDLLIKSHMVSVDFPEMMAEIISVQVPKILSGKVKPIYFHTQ
Method in brief: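 Luciferase read-out (ONE-Glo, 30min room temperature) in MDA-kb2 MMTV-reporter cells; agonist mode run in presence of AR antagonist nilutamide, 3.0uM final. Compounds tested as 15-point series, 16hr exposure at 37C, 0% CO2.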

[6] = qHTS assay to identify small molecule antagonists of the estrogen receptor beta (ER-beta) signaling pathway - cell viability counter screen (AID 1259382); further: series mostly up to about 92 µM; nearly all actives have a fitted effect of over 55% in size
Method in brief: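 Luminescent ATP read-out (CellTiter-Glo, 30 min, RT) taken in the same wells as the bla reporter assay. HEK293T ER-beta-UAS-bla cells in 2% charcoal-stripped FBS were exposed to compounds with 1nM E2 for 16 hr at 37C.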

[7] = target: Thyrotropin receptor (Homo sapiens) (UniProt P16473); experiment: qHTS assay to identify small molecule antagonists of the thyroid stimulating hormone receptor (TSHR) signaling pathway (AID 1259385; calls by dose curve; further: nearly all actives have a fitted effect of over 20% in size)
Sequence of Thyrotropin receptor (Homo sapiens) (P16473 whole entry, looked up): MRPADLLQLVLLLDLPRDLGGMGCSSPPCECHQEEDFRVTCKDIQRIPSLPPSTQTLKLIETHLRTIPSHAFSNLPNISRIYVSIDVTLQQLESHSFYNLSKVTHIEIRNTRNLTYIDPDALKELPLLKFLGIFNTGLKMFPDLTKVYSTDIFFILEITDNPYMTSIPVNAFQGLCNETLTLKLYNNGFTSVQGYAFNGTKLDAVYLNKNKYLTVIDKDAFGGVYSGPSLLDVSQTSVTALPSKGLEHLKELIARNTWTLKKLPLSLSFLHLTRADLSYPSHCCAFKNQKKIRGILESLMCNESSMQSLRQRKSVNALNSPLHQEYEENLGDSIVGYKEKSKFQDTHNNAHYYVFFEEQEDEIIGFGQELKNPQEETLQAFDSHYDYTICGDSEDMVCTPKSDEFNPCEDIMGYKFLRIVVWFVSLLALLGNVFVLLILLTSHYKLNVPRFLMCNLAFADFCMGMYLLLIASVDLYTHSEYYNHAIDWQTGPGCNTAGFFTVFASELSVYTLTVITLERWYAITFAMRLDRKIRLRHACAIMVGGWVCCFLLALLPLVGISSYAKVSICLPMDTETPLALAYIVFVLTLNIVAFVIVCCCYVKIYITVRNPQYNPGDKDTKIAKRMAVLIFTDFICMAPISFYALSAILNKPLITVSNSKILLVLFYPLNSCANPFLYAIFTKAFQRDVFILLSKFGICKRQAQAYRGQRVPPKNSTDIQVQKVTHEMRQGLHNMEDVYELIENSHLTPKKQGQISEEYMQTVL
Method in brief: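 TSHR-HEK293 cells (800/well) plated 18 h, then compounds with Ro20-1724 and TSH at 1.5 ng/mL final, 30 min at room temperature. cAMP quantified by HTRF (cAMP-d2/anti-cAMP-cryptate, 1 h); 15 concentrations in triplicate.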

[8] = qHTS assay to identify small molecule agonists of the estrogen receptor alpha (ER-alpha) signaling pathway in the presence of an antagonist - cell viability counter screen (AID 1259386);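 further: cells exposed to compounds for 22 h at 37 °C before the viability read; nearly all actives have a fitted effect of over 30% in size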; further: potency means the concentration at half of the fitted maximal effect
Method in brief: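 Read-out: CellTiter-Fluor fluorescence after 1hr reagent incubation, measured in the same wells as the luciferase readout. VM7Luc4E2 cells were exposed to 15 compound concentrations with 10.0nM ICI-182,780 for 22hr at 37C.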

[9] = target: Progesterone receptor (Homo sapiens) (UniProt P06401); experiment: qHTS assay to identify small molecule agonists of the progesterone receptor (PR) signaling pathway (AID 1346784; calls by dose curve; further: nearly all actives have a fitted effect of over 30% in size)
Sequence of Progesterone receptor (Homo sapiens) (P06401 whole entry, looked up): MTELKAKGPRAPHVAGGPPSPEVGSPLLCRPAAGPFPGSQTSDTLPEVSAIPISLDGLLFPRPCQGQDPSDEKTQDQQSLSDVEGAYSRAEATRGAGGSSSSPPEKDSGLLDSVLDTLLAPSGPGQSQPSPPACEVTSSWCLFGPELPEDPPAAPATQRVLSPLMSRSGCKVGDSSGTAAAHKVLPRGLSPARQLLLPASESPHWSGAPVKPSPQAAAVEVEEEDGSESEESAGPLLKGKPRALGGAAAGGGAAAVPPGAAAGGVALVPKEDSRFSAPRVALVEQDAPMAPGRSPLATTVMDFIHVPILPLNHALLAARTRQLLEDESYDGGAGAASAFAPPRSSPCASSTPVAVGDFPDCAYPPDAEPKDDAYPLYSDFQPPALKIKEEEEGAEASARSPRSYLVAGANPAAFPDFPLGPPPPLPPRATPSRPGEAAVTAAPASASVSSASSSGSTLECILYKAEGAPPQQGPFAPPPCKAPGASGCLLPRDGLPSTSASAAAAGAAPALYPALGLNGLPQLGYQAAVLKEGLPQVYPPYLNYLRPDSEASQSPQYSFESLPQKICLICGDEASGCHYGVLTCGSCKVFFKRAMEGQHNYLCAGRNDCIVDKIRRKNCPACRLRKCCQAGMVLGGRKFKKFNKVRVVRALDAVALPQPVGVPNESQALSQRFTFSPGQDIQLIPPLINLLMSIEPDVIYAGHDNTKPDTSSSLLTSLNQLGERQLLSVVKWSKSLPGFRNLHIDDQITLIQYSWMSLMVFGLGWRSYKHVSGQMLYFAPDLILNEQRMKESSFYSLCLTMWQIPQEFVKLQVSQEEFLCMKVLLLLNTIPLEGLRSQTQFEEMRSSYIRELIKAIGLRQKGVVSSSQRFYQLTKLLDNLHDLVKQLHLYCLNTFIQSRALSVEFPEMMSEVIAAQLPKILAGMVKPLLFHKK
Method in brief: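 Compounds were tested for PR agonism in HEK 293T cells bearing a beta-lactamase gene under UAS control. Treatment lasted 16 hr at 37C; signal came from fluorescence of a FRET substrate.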

[10] = target: Progesterone receptor (Homo sapiens) (UniProt P06401); experiment: qHTS assay to identify small molecule antagonists of the progesterone receptor (PR) signaling pathway (AID 1346795; active means well fitted inhibition curve with a large enough effect in the signal ratio in the repeat runs, not every such curve was filed as active; the % refers to the signal ratio)
Method in brief: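 In HEK293T cells bearing the PR-UAS-bla reporter, compound effects on promegestone-driven (1 nM) beta-lactamase expression are assessed after 16 hr using a fluorescent FRET substrate incubated 2 hr at room temperature.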

[11] = qHTS assay to identify small molecule antagonists of the progesterone receptor (PR) signaling pathway - cell viability counter screen (AID 1346798); further: series mostly up to about 92 µM; nearly all actives have a fitted effect of over 50% in size
Method in brief: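 Following a 4 hr attachment, PR-UAS-bla HEK293T cells in charcoal-stripped FBS medium were exposed to compounds with R5020 for 16 hr; CellTiter-Glo was added and luminescence read after 30 min at room temperature.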

[12] = qHTS assay to identify small molecule agonists of the progesterone receptor (PR) signaling pathway - cell viability counter screen (AID 1346799; calls by dose curve; further: nearly all actives have a fitted effect of over 45% in size)
Method in brief: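 Here, 3,000 PR-UAS-bla HEK293T cells per well were treated with compounds for 16 hr after a 6 hr preincubation at 37C and 5% CO2; cell viability is the CellTiter-Glo luminescence signal.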

[13] = qHTS assay to identify small molecule antagonists of the TGF-beta/Smad signaling pathway - cell viability counter screen (AID 1346824); further: nearly all actives have a fitted effect of over 50% in size
Method in brief: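 SBE-bla HEK 293T cells, incubated overnight, then compound plus 0.25 ng/mL TGF-beta1 (stock added) for 5 hr at 37 C. Viability was read in the same wells by CellTiter-Glo luminescence after 30 min at room temperature.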

[14] = qHTS assay to identify small molecule agonists of the TGF-beta/Smad signaling pathway - cell viability counter screen (AID 1346829); further: top concentration of the series differs between compounds; nearly all actives have a fitted effect of over 45% in size
Method in brief: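 HEK 293T SBE-bla line, 5 hr compound exposure at 37 C, multiplexed CellTiter-Glo viability read by luminescence.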

[15] = qHTS assay to identify small molecule agonists of the TGF-beta/Smad signaling pathway (AID 1346859; active means well fitted activation curve with a large enough effect in the signal ratio in the repeat runs, not every such curve was filed as active; the % refers to the signal ratio; further: series mostly up to about 77 µM)
Method in brief: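 Each well held 4,000 SBE-bla HEK 293T cells incubated overnight before compound addition; 5 hr later the cleavable FRET substrate went on for 2 hr at room temperature, and fluorescence was read at two emissions.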

[16] = target: Estrogen receptor (Homo sapiens) (UniProt P03372); experiment: qHTS assay to identify small molecule agonists of the estrogen receptor alpha (ER-alpha) signaling pathway in the presence of an antagonist (AID 1259383; calls by dose curve; further: top concentration of the series differs between compounds; nearly all actives have a fitted effect of over 15% in size)
Sequence of Estrogen receptor (Homo sapiens) (P03372 whole entry, looked up): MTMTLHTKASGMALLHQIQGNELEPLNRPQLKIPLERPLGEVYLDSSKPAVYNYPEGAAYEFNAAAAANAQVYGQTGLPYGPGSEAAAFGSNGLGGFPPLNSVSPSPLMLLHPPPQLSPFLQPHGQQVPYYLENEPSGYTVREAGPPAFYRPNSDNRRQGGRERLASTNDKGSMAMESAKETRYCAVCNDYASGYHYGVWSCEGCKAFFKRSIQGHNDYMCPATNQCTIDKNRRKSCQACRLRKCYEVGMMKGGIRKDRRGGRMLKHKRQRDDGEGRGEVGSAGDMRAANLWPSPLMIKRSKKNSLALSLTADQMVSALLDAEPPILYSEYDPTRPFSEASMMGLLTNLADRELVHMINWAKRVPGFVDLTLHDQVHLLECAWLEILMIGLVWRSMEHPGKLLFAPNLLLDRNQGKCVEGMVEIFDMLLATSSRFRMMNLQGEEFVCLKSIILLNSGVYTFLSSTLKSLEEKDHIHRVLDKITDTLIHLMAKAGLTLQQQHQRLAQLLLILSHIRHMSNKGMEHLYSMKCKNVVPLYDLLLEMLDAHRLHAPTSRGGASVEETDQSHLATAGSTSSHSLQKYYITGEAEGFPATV
Method in brief: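 Luciferase luminescence (ONE-Glo, 30min at room temperature) measured in VM7Luc4E2 cells after 22hr compound exposure at 15 concentrations, with 10.0nM ICI-182,780 final present; cells express endogenous ER-alpha and carry four EREs upstream of luciferase.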

[17] = qHTS assay to identify small molecule agonists or antagonists of the thyroid stimulating hormone receptor (TSHR) signaling pathway - wild type cell line counter screen (AID 1259384; calls by dose curve)
Method in brief: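 Wild-type Hek293 cells, 800/well, 18 h at 37C, then compound with Ro20-1724 for 30 min RT. cAMP by HTRF (cAMP-d2/anti-cAMP cryptate), 1 h RT, fluorescence read. 15 concentrations, triplicates.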

[18] = target: Thyrotropin-releasing hormone receptor (Homo sapiens) (UniProt P34981); experiment: qHTS assay to identify small molecule antagonists of the thyrotropin-releasing hormone receptor (TRHR) signaling pathway (AID 1346877; active means well fitted inhibition curve with a large enough effect in the repeat runs, not every such curve was filed as active; further: series mostly up to about 51 µM)
Sequence of Thyrotropin-releasing hormone receptor (Homo sapiens) (P34981 whole entry, looked up): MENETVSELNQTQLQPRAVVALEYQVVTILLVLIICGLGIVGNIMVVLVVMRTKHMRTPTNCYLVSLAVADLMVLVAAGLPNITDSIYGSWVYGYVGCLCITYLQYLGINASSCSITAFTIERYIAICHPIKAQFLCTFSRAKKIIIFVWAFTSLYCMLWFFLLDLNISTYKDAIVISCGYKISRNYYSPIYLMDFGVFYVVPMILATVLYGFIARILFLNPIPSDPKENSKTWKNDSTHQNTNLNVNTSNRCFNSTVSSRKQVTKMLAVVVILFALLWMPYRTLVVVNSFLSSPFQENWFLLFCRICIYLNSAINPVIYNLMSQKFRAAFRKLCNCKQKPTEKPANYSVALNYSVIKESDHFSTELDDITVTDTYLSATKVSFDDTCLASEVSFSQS
Method in brief: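 HEK293/TRHR cells, 18 h, 37 °C; Ca2+ dye 2 h; cpd 5 min RT; TRH 1 nM final; fluorescence read 3 min, 1 s intervals; 15 concs, triplicate.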

[19] = target: Estrogen receptor beta (Homo sapiens) (UniProt Q92731); experiment: qHTS assay to identify small molecule agonists of the estrogen receptor beta (ER-beta) signaling pathway (AID 1259377; active means well fitted activation curve with a large enough effect in the signal ratio in the repeat runs, not every such curve was filed as active; the % refers to the signal ratio)
Sequence of Estrogen receptor beta (Homo sapiens) (Q92731 whole entry, looked up): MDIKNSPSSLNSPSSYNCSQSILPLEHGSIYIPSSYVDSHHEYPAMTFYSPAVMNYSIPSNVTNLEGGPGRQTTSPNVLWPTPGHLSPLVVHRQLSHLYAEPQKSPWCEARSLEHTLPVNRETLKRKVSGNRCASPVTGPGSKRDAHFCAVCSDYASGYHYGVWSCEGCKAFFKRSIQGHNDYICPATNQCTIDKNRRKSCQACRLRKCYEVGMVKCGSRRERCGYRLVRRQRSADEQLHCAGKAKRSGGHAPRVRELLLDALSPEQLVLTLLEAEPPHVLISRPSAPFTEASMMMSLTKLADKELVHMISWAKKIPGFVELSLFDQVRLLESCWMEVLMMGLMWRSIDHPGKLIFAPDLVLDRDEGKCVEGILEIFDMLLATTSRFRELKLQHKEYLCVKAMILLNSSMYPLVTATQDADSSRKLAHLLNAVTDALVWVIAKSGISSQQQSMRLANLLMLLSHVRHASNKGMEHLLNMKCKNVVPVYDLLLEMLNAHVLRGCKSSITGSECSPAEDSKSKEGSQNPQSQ
Method in brief: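 Read-out: beta-lactamase FRET fluorescence. Cell line: ER-beta-UAS-bla HEK293T in 2% charcoal-stripped FBS. Exposure: 16 hr at 37C. Substrate step: 2 h at room temperature.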

[20] = target: Estrogen receptor beta (Homo sapiens) (UniProt Q92731); experiment: qHTS assay to identify small molecule antagonists of the estrogen receptor beta (ER-beta) signaling pathway (AID 1259378; active means well fitted inhibition curve with a large enough effect in the signal ratio in the repeat runs, not every such curve was filed as active; the % refers to the signal ratio)
Method in brief: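 ER-beta-UAS-bla HEK293T cells in 2% charcoal-stripped FBS medium treated with compound plus 1nM final 17-beta-estradiol for 16 hr at 37C. Beta-lactamase reporter read by FRET substrate fluorescence after 2 hours at room temperature.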

Measured: Potency

COc1cc(OC)c(C(=O)CCCN2CCCC2)c(OC)c1
inactive: [1] | [2] | [3] | [4] | [5] | [6] | [7] | [8] | [9] | [10] | [11] | [12] | [13] | [14] | [15]

CCCCCCC=O
inactive: [1] | [2] | [3] | [4] | [6] | [16] | [17] | [7] | [8] | [9] | [10] | [11] | [12] | [13] | [14] | [15] | [18]

Cc1ccc2ncccc2c1
inactive: [1] | [2] | [3] | [4] | [6] | [16] | [17] | [7] | [8] | [9] | [10] | [12] | [13] | [14] | [15] | [18]

CCCCCCCC=O
inactive: [1] | [2] | [3] | [4] | [6] | [16] | [8] | [9] | [10] | [11] | [12] | [13] | [14] | [15]

OC1C(O)C(O)C(O)C(O)C1O (stereo unspecified)
inactive: [1] | [2] | [3] | [4] | [6] | [16] | [17] | [7] | [8] | [9] | [10] | [11] | [12] | [13] | [14] | [15]

CC(C)CCCCCCCOC(=O)CCCCC(=O)OCCCCCCCC(C)C
inactive: [1] | [2] | [3] | [4] | [6] | [17] | [7] | [8] | [9] | [10] | [11] | [12] | [13] | [14] | [15] | [18]

CCCCCCO
inactive: [1] | [2] | [3] | [4] | [6] | [16] | [17] | [7] | [8] | [9] | [10] | [12] | [14] | [15] | [18]

COc1ccc(C)cc1N
inactive: [1] | [2] | [3] | [4] | [5] | [6] | [16] | [17] | [7] | [8] | [9] | [10] | [12] | [13] | [14] | [15] | [18]

CCNc1cccc(C)c1
inactive: [1] | [2] | [3] | [4] | [6] | [16] | [17] | [7] | [8] | [9] | [10] | [11] | [12] | [14] | [15]

COC(=O)CCCC(=O)OC
inactive: [1] | [2] | [3] | [4] | [6] | [17] | [7] | [8] | [9] | [10] | [12] | [14] | [15] | [18]

O=C(O)c1ccc(C(=O)O)c(C(=O)O)c1
inactive: [1] | [2] | [3] | [4] | [5] | [6] | [16] | [7] | [8] | [9] | [10] | [12] | [13] | [14] | [15]

NC(=S)NNC(N)=S
inactive: [1] | [2] | [3] | [4] | [6] | [17] | [7] | [8] | [9] | [10] | [11] | [12] | [13] | [14] | [15]

O=C(OCC1CCC2OC2C1)C1CCC2OC2C1 (stereo unspecified)
inactive: [1] | [2] | [3] | [4] | [6] | [16] | [17] | [7] | [9] | [10] | [11] | [12] | [13] | [14] | [15]

CC(C)(Oc1ccc(CCNC(=O)c2ccc(Cl)cc2)cc1)C(=O)O
inactive: [1] | [2] | [3] | [4] | [6] | [16] | [17] | [7] | [8] | [9] | [10] | [11] | [12] | [13] | [14] | [15] | [18]

O=C1CCCC1
inactive: [1] | [19] | [20] | [3] | [4] | [6] | [16] | [8] | [9] | [10] | [11] | [12] | [13] | [14] | [15] | [18]

O=C(O)CCCCCCCCC(=O)O
inactive: [1] | [2] | [3] | [4] | [6] | [17] | [7] | [8] | [9] | [10] | [11] | [12] | [13] | [14] | [15]

CC(C)c1cccc(C(C)C)c1
inactive: [1] | [2] | [3] | [4] | [6] | [16] | [7] | [8] | [11] | [12] | [14] | [15]

NCCCCCCN
inactive: [1] | [2] | [3] | [4] | [6] | [17] | [7] | [8] | [9] | [10] | [12] | [14] | [15] | [18]

O=S(=O)(O)c1ccc(N=Nc2c(O)ccc3cc(S(=O)(=O)O)ccc23)cc1
active: [3] 54.7 µM and 30.6 µM | [8] 48.8 µM and 27.3 µM
inactive: [1] | [2] | [4] | [6] | [16] | [9] | [10] | [11] | [12] | [13] | [14] | [15] | [18]

COCCCN
inactive: [1] | [2] | [3] | [4] | [6] | [16] | [17] | [7] | [8] | [9] | [10] | [11] | [12] | [13] | [14] | [15] | [18]

CC(C)OC(=O)COc1ccc(Cl)cc1Cl
inactive: [1] | [2] | [3] | [4] | [6] | [16] | [17] | [7] | [8] | [9] | [10] | [11] | [12] | [13] | [14] | [15]

CCCOC(=O)c1ccccc1
inactive: [1] | [2] | [3] | [4] | [6] | [7] | [8] | [9] | [10] | [12] | [13] | [14] | [15] | [18]
